In PubChem BioAssay AID1159580 (chemical genetic matrix, 2015):
About 2,000 (36%) of roughly 5,500 compounds were called active. Roughly 18% stayed inconclusive and do not appear here. No stated cut-off is given here; in the data, active means normalized growth mostly below about 0.91 (no sharp cut-off); inconclusive means no clear call, values can overlap the other calls; inactive means mostly above about 0.92. Some of the results follow.

Test: chemical genetic growth profiling, strain panel (AID 1159580);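 further: tested at 20 µM; growth read once vehicle control cultures reached saturation at 30 °C; 1 = growth at the plate median or of vehicle wells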
Conditions: S. cerevisiae deletion strains, growth OD

Measured: normalized growth

Oc1c(I)cc(Cl)c2cccnc12
active: locus YAL021C, strain ccr4, stronger effect = lower value 0.0783 | locus YAL026C, strain drs2, stronger effect = lower value 0.0852 | locus YAL030W, strain snc1, stronger effect = lower value 0.074 | locus YBL061C, strain skt5, stronger effect = lower value 0.0782 | locus YBR009C, strain hhf1, stronger effect = lower value 0.0791 | locus YBR023C, strain chs3, stronger effect = lower value 0.0818 | locus YBR171W, strain sec66, stronger effect = lower value 0.115 | locus YBR231C, strain swc5, stronger effect = lower value 0.0829 | locus YBR279W, strain paf1, stronger effect = lower value 0.0782 | locus YCL011C, strain gbp2, stronger effect = lower value 0.0716 | locus YCL016C, strain dcc1, stronger effect = lower value 0.0859 | locus YCL061C, strain MRC1, stronger effect = lower value 0.0889 | locus YCL069W, strain vba3, stronger effect = lower value 0.0861 | locus YCR088W, strain abp1, stronger effect = lower value 0.0839 | locus YDL005C, strain med2, stronger effect = lower value 0.0947 | locus YDL040C, strain nat1, stronger effect = lower value 0.0731 | locus YDR001C, strain nth1, stronger effect = lower value 0.0804 | locus YDR069C, strain doa4, stronger effect = lower value 0.0805 | locus YDR137W, strain rgp1, stronger effect = lower value 0.12 | locus YDR159W, strain sac3, stronger effect = lower value 0.115 | locus YDR195W, strain ref2 0.156 | locus YDR297W, strain sur2, stronger effect = lower value 0.074 | locus YDR334W, strain swr1, stronger effect = lower value 0.0896 | locus YDR335W, strain msn5, stronger effect = lower value 0.0873 | locus YDR392W, strain spt3, stronger effect = lower value 0.119 | locus YEL003W, strain gim4, stronger effect = lower value 0.0685 | locus YEL037C, strain rad23, stronger effect = lower value 0.0804 | locus YEL061C, strain CIN8 (second series), stronger effect = lower value 0.0788 | locus YER015W, strain faa2, stronger effect = lower value 0.0769 | locus YER016W, strain bim1, stronger effect = lower value 0.0802 | locus YER111C, strain swi4, stronger effect = lower value 0.103 | locus YER155C, strain BEM2 (second series), stronger effect = lower value 0.127 | locus YFR010W, strain ubp6, stronger effect = lower value 0.0904 | locus YGL167C, strain pmr1, stronger effect = lower value 0.0969 | locus YGL173C, strain kem1, stronger effect = lower value 0.088 | locus YGL227W, strain vid30, stronger effect = lower value 0.0887 | locus YGL240W, strain doc1, stronger effect = lower value 0.104 | locus YGL253W, strain hxk2, stronger effect = lower value 0.0777 | locus YHR013C, strain ard1, stronger effect = lower value 0.139 | locus YHR027C, strain rpn1, stronger effect = lower value 0.0784 | locus YHR030C, strain SLT2, stronger effect = lower value 0.148 | locus YHR079C, strain IRE1, stronger effect = lower value 0.134 | locus YHR142W, strain chs7, stronger effect = lower value 0.104 | locus YJL092W, strain hpr5, stronger effect = lower value 0.0829 | locus YJL095W, strain BCK1 (second series), stronger effect = lower value 0.0763 | locus YJL095W, strain BCK1, stronger effect = lower value 0.127 | locus YJL115W, strain asf1, stronger effect = lower value 0.101 | locus YJL129C, strain trk1, stronger effect = lower value 0.102 | locus YJL154C, strain vps35, stronger effect = lower value 0.0859 | locus YJL164C, strain tpk1, stronger effect = lower value 0.0769 | locus YJL166W, strain qcr8, stronger effect = lower value 0.0785 | locus YJR066W, strain TOR1, stronger effect = lower value 0.00414 | locus YKL160W, strain elf1, stronger effect = lower value 0.0922 | locus YKR026C, strain gcn3, stronger effect = lower value 0.0898 | locus YKR091W, strain srl3, stronger effect = lower value 0.0766 | locus YLL001W, strain dnm1, stronger effect = lower value 0.0857 | locus YLL026W, stronger effect = lower value 0.0726 | locus YLL041C, strain sdh2, stronger effect = lower value 0.0731 | locus YLR027C, strain aat2, stronger effect = lower value 0.071 | locus YLR113W, strain HOG1, stronger effect = lower value 0.163 | locus YLR221C, strain rsa3, stronger effect = lower value 0.0761 | locus YLR258W, strain gsy2, stronger effect = lower value 0.0743 | locus YLR262C, strain YPT6 (second series), stronger effect = lower value 0.0974 | locus YLR320W, strain mms22, stronger effect = lower value 0.0998 | locus YLR342W, strain FKS1, stronger effect = lower value 0.0803 | locus YLR357W, strain rsc2, stronger effect = lower value 0.172 | locus YLR370C, strain arc18, stronger effect = lower value 0.0859 | locus YLR384C, strain iki3, stronger effect = lower value 0.0798 | locus YML120C, strain ndi1, stronger effect = lower value 0.0749 | locus YMR058W, strain fet3, stronger effect = lower value 0.0885 | locus YMR125W, strain sto1, stronger effect = lower value 0.106 | locus YMR129W, stronger effect = lower value 0.0728 | locus YMR205C, strain PFK2, stronger effect = lower value 0.11 | locus YMR231W, strain pep5, stronger effect = lower value 0.0867 | locus YNL071W, strain lat1, stronger effect = lower value 0.0765 | locus YNL183C, strain NPR1, stronger effect = lower value 0.00429 | locus YNL209W, strain ssb2, stronger effect = lower value 0.076 | locus YNL248C, strain rpa49, stronger effect = lower value 0.104 | locus YNL322C, strain KRE1 (second series), stronger effect = lower value 0.0819 | locus YNR049C, strain mso1, stronger effect = lower value 0.0835 | locus YOR001W, strain rrp6, stronger effect = lower value 0.0849 | locus YOR070C, strain gyp1, stronger effect = lower value 0.106 | locus YOR080W, strain dia2, stronger effect = lower value 0.0874 | locus YOR083W, strain WHI5, stronger effect = lower value 0.0797 | locus YOR106W, strain vam3, stronger effect = lower value 0.0829 | locus YOR231W, strain MKK1, stronger effect = lower value 0.122 | locus YOR265W, strain rbl2, stronger effect = lower value 0.072 | locus YOR270C, strain vph1, stronger effect = lower value 0.139 | locus YOR290C, strain snf2, stronger effect = lower value 0.0977 | locus YPL051W, strain arl3, stronger effect = lower value 0.0807 | locus YPL078C, strain atp4, stronger effect = lower value 0.0919 | locus YPL106C, strain sse1, stronger effect = lower value 0.139 | locus YPL240C, strain hsp82, stronger effect = lower value 0.0779 | locus YPL256C, strain CLN2, stronger effect = lower value 0.143
